From PubChem BioAssay AID778 (Sanford-Burnham Center for Chemical Genomics, 2007)
The whole screen tested about 96,000 compounds, of which about 20,000 (21%) were called active.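 Rule for the calls: active = CYP2C19 inhibition above a set limit at 5 µM in the primary screen (cut at about 50% in these data); inactive = the rest.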 These entries were drawn from the full list.

Target: Cytochrome P450 2C19 (Homo sapiens) (UniProt P33261)
Test: blockers of cytochrome P450 2C19 activity – biochemical, luminescence, ADME assay, primary screen (AID 778);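 note: plate controls were negative control wells for no effect and 2.5 mM tranylcypromine positive control for full effect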
Conditions: CYP2C19 Supersomes, luciferin-H EGE luminescence, 30 min; at 5 µM; active compounds read high

Chain of Cytochrome P450 2C19 (Homo sapiens) (P33261 whole entry, looked up): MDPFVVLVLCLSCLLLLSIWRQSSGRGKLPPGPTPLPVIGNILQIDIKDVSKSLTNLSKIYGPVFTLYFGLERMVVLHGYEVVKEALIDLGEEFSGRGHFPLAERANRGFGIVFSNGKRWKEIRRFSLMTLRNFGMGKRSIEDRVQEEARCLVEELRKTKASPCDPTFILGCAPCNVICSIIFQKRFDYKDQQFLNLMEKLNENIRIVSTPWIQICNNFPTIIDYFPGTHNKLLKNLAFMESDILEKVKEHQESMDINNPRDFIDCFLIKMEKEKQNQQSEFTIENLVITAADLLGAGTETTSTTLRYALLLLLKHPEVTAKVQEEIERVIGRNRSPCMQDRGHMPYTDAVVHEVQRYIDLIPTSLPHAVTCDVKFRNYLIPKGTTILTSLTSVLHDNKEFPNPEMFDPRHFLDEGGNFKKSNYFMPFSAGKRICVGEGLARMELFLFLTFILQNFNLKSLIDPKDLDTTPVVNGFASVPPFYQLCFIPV

inhibition, active:
CC1(C)SC2c3ccccc3C(=O)N2[C@@H]1C(=O)NCc1ccco1 (stereo not given in full) 62.8%, CCOC(=O)C1=C(C)NC2=C(C(=O)CC(C)(C)C2)C1c1ccsc1 (stereo not given) 50.4%, COc1ccc(Cn2nnc3c(=O)[nH]c(C4CCN(C(=O)c5ccccc5Cl)CC4)nc32)cc1 57.2%, CC1CCCCN1CC(=O)NCc1ccc2c(c1)OCO2 (stereo not given) 69.6%, COc1ccc(COC(=O)c2n[nH]c3ccccc23)cc1F 57.1%, CCOc1ccc(C(C)C)cc1S(=O)(=O)n1nc(C)cc1C 73.6%, CS(=O)(=O)N(CC(=O)NCc1ccco1)c1ccc2c(c1)OCO2 59.5%, C=CCOC(=O)C1=C(C)OC(N)=C(C#N)C1c1ccc(F)cc1 (stereo not given) 75.2%, CCOC(=O)N1CCN(CC(=O)c2c(C)[nH]c3ccccc23)CC1 88%

inhibition, inactive:
Cc1ccc(-c2ccc(=O)n(CC(=O)NCCCN3CCCCC3)n2)cc1 6.9%, COc1cccc2c1OCC(C(=O)NCc1ccc(Cl)cc1Cl)=C2 28.2%, COc1ccccc1N1CC(C(=O)Nc2ccc(S(=O)(=O)N3CCOCC3)cc2)CC1=O (stereo not given) -1.1%, CCn1c(SC)nc(O)c(C(c2ccc(OC)c(O)c2)c2c(O)nc(SC)n(CC)c2=O)c1=O -2.9%, Cc1sc(NC(=O)C2C3CCC(O3)C2C(=O)O)c(C(=O)OC(C)C)c1-c1ccc(Cl)cc1 (stereo not given) 19.7%, C[C@H](NC(=O)OC(C)(C)C)c1nnc(SCC(N)=O)o1 49.9%, Cc1nc2ccc(C(=O)N3CCSCC3)cc2s1 -5.2%, CCN1C(=O)/C(=C\N2CCOCC2)SC1=S 10.7%, Cc1ccc2cc3cc(C(=O)N4CCCCCC4)oc3nc2c1 19.1%, CCc1nc(N2CCN(c3nc(C)cc(C)n3)CC2)c2oc3ccccc3c2n1 8.3%, COc1ccccc1Nc1nc(N)nc(CN(C)C2CCCCC2)n1 -23.9%, Cc1cc(=O)n2nc(N3CCCC(C(=O)NCCC4=CCCCC4)C3)sc2n1 (stereo not given) 35.1%, CCOC(=O)CNC(=O)CSc1nnc(COc2ccc(Cl)cc2)n1CC 14.7%, CCCC(=O)Nc1ccc(Cl)c(NC(=O)c2ccc(Br)o2)c1 12.5%, CCN1CCCC1CNC(=O)c1cc2c(=O)n(C)c3ccccc3c2n1C (stereo not given) -9.3%, CCCCNC(=O)CSc1nc2ccc(NC(=O)CSc3nnc(COc4ccccc4C)n3C)cc2s1 19.1%, CCn1cc(C(=O)N/N=C(/C)c2ccc(F)cc2)c(=O)c2cc(F)c(N3CCCC3)cc21 39.5%, CCSc1nc(=S)n(CC)c(C)c1C(C)=O -23.9%, COc1cc(/C=N\NC(=O)CNC(=O)c2cccc([N+](=O)[O-])c2)ccc1O 23%, CCC1CCCCN1CCCNC(=O)Cn1nc(-c2ccccc2)ccc1=O (stereo not given) -1.3%, C=CCn1c(Oc2ccc(C(=O)OC)cc2)nc2c1c(=O)n(C)c(=O)n2C 5.6%, CCOCCCNC(=O)C(NC(=O)c1ccc(=O)[nH]c1)c1ccc(C)cc1 (stereo not given) 5.2%, O=C(O)CCN1C(=O)CC2(CCCCC2)C1=O -6.7%, O=C1C2(c3ccccc3)CN(CCCO)CC1(c1ccccc1)CN(CCCO)C2 6.9%, O=C(N/N=C/c1ccc(O)cc1)/C(=C/c1ccc([N+](=O)[O-])cc1)NC(=O)c1ccccc1 7.9%, COC(=O)C1C(=O)c2c([nH]c(C(=O)OCCSC)c2C)CC1C (stereo not given) 10.1%, COC(=O)C1=C(C)Nc2ncnn2C1c1cccnc1 (stereo not given) -0.3%, Fc1ccc(Br)cc1/C=N/n1cnnc1 13.9%, Cc1ccc(S(=O)(=O)Nc2nc(C)cc(-n3nc(C)cc3C)n2)cc1 22%, CC1=NN(Cc2ccccc2)C(=O)/C1=C/c1ccc(N(C)C)cc1 10.1%, CCOc1ccc(NC(=O)Nc2ccc(N(C)C(C)=O)cc2)cc1 -7.4%, O=c1[nH]c(-c2cccs2)nc2ccccc12 1.4%, O=C(Nc1ccc(Cl)cn1)Nc1cccs1 31.4%, O=C(CCc1ccccc1)Nc1ccc(NC(=O)C2CC2)nc1 18.9%, C=CCNc1ncnc2ccc(Br)cc12 20.7%, CCOC(=O)c1c(-n2cnnn2)sc(C)c1C 7.5%, CC1CCCN(C(=O)Cn2c(=O)oc3ccccc32)C1 (stereo not given) 26.2%, Cc1cccc(C(=O)Nc2ccc(CC(=O)O)cc2)c1 -0.6%, COc1ccc(C(=O)Nc2ccc(F)cc2F)cc1 12.1%, O=C(CSc1nnc(-c2cccs2)n1Cc1ccccc1)N1CCc2ccccc2C1 31.9%, Cc1nnc(SCC(=O)NCc2ccccc2)s1 -3.1%
